The whole screen tested about 1,400 compounds, of which about 100 (7.1%) were called active. The rule behind the calls is not given here. Only a sample is shown. Results with a measured potency or affinity are listed apart.
test: viability loss in Vero cells – cell-based, plate reader, cherry-pick samples, cytotoxicity control, dose response (AID 687020); conditions: series mostly up to 19.5 µM;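 note: compounds incubated with cells for three days before luminescence read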

SMILES | outcome
CCCNC(=O)C(Cc1ccc(I)cc1)NC(=O)c1ccc(C#N)cc1 (stereo not given) | inactive
O=C(CN1CCN(Cc2ccccc2)CC1)NNC(=O)c1ccccc1 | inactive
Cc1ccnc(NC(=O)C(Cc2ccccc2)NC(=O)c2ccccc2)c1 (stereo not given) | inactive
Cc1cn([C@H]2C[C@H](O)[C@@H](CNCc3ccc4ncccc4c3)O2)c(=O)[nH]c1=O | inactive
CCOc1ccc(N(CC(=O)Nc2cccc(C)c2)S(C)(=O)=O)cc1 | inactive
CCN(CC)S(=O)(=O)c1ccc(NC(=O)COC(=O)CNC(=O)C2CCCCC2)cc1 | inactive
CCCc1cc(=O)oc2c(C)c(OCC(=O)N3C[C@H]4C[C@@H](C3)c3cccc(=O)n3C4)ccc12 | inactive
Cc1c(C)c2c(OCC(=O)N3CCC(O)CC3)cc3c(c2oc1=O)CCC(C)(C)O3 | inactive
C[C@@H]1CN([C@H](C)CO)C(=O)c2cc(NC(=O)Nc3ccc(C(F)(F)F)cc3)ccc2O[C@@H]1CN(C)Cc1ccccc1 | inactive
COc1ccccc1N1CCN(C(=O)c2cc(S(=O)(=O)N3CCCCC3)ccc2C)CC1 | inactive
O=C(Nc1ccn(CC(=O)N2CCN(c3ccccn3)CC2)c(=O)n1)OCc1ccccc1 | inactive
CC(C)(C)OC(=O)C(Cc1ccc(OC(C)(C)C)cc1)NC(=O)CNC(=O)OCc1ccccc1 (stereo not given) | inactive
Cc1cccc(NC(=O)c2cccc(S(=O)(=O)N(C)C3CCCCC3)c2)n1 | inactive
CCCC/C=C/c1cccc2nncn12 | inactive
COc1cccc(-c2nc3nc(C)cc(C)n3c2NC2CCCC2)c1 | inactive
CCC(=O)Nc1cc(C(=O)OCc2ccc(C(=O)Oc3ccccc3)cc2)ccc1C | inactive
O=C([C@@H]1[C@@H](CO)[C@@H]2Cn3c(cccc3=O)[C@H]1N2C(=O)CC1CC1)N1CCCCC1 | inactive
CCCCNC(=O)c1onc(CS(=O)(=O)c2ccccn2)c1C(=O)NCCCC | inactive
COc1ccc([C@H]2/C=C\CN(C(=O)c3ccc(C)cc3)[C@@H](C)C(=O)N2Cc2ccc(F)cc2)cc1 | inactive
O=C(N[C@H](Cc1ccccc1)C(=O)NC1CCCCC1)[C@H]1O[C@@H](n2ccc(=O)[nH]c2=O)[C@H](O)[C@@H]1O | inactive
COC(=O)c1ccc2nc(C3CCCCC3)c(Cc3ccccc3OC)n2c1 | inactive
COC(=O)c1ccc2nc(-c3ccc(C#N)cc3)c(Cc3cccc(F)c3)n2c1 | inactive
CCN1CCN(CCc2nc3cc(NC(=O)COc4ccc(Cl)cc4)ccc3n2C)CC1 | inactive
CCN1C(=NCCc2c[nH]c3ccccc23)N[C@@H](c2ccccc2)[C@H](C(=O)OC)[C@H]1C | inactive

SMILES | outcome
NCc1csc(NC(=O)Nc2cccc(Cl)c2)n1 | inactive
COC(=O)[C@]12CCCCC=C1N(Cc1cccc3ccccc13)C(=O)[C@H](CC(=O)NCCC(C)C)C2 | inactive
COC(=O)[C@]12CCCCC=C1N(Cc1cccc3ccccc13)C(=O)[C@H](CC(=O)N1CCOCC1)C2 | inactive
COc1ccc(S(=O)(=O)Nc2ccc3c(c2)C(=O)N([C@@H](C)CO)C[C@H](C)[C@H](CN(C)C(=O)Nc2ccc(C(F)(F)F)cc2)OCCCC[C@H](C)O3)cc1 | inactive
CC(NC(=O)CN1CCCC1)c1ccccc1 (stereo not given) | inactive
Cc1cc(C)c2[nH]c(C(=O)Nc3ccc4c(c3)OCO4)cc2c1 | inactive
Cc1cccc(OCCn2c(=O)n(C)c3ccccc32)c1 | inactive
Cc1oc2cc3oc(=O)c(CCC(=O)NCCCn4ccnc4)c(C)c3cc2c1C | inactive
Cc1c(C)c2cc(Cl)c(OCC(=O)NCCCN3CCCC3=O)cc2oc1=O | inactive
COc1ccc(CN(CCC(c2ccccc2)C2CCOC(C)(C)C2)C(C)=O)cc1 (stereo not given) | inactive
Cc1ccc(C2(C)NC(=O)N(CC(=O)Nc3ccccc3C(=O)NC3CCCC3)C2=O)cc1 (stereo not given) | inactive
Cc1cccc(C(=O)NC2CCN(CC(=O)Nc3cccc(Cl)c3)CC2)c1 | inactive
O=S1(=O)CCOCCCN1Cc1ccccc1Br | inactive
CN1C(=O)c2cc(NC(=O)Cc3cccs3)ccc2OC[C@@H]2O[C@H](CC(=O)NCC3CCCCC3)CC[C@H]21 | inactive
CC(=O)N1CC2(C1)[C@H](c1ccc(-c3ccc(C#N)cc3)cc1)[C@@H](CO)N2C(=O)C1CC1 | inactive
CCCCN1C(Nc2ccccc2)=NC[C@@H]1Cc1ccccc1 | inactive
O=C(Nc1ccccc1)c1ccccc1CSc1ccccc1 | inactive
O=C(Cc1cccc(C(F)(F)F)c1)Nc1ccc(S(=O)(=O)N2CCCC2)cc1 | inactive
O=S(=O)(c1cccc(C(F)(F)F)c1)N1CCN(CC(O)COCc2ccccc2)CC1 (stereo not given) | inactive
CC1(C#N)c2ccccc2C(Br)=CN1C(=O)c1ccccc1 (stereo not given) | inactive
COc1ccc(NC(=O)C2CCC(CNS(=O)(=O)c3cccs3)CC2)cc1OC (stereo not given) | inactive
O=C1Nc2ccccc2SC1c1ccccc1 (stereo not given) | inactive
COc1ccc(-c2nc3ccc(C)cn3c2Cc2cccc(F)c2)cc1OC | inactive
CC(=O)Nc1cccc(C(=O)OCC(=O)Nc2ccc(Cl)cn2)c1 | inactive

SMILES | outcome
CC(=O)Nc1cccc(/C(C)=N/NC(=O)c2cccc(S(=O)(=O)N3CCCC3)c2)c1 | inactive
O=C(C1CCOCC1)N1[C@H](CO)[C@@H](c2ccccc2)C12CN(Cc1cccnc1)C2 | inactive
COC(=O)Cc1ccc(OC2(C)CCN(Cc3csc4ccccc34)C2)cc1 (stereo not given) | inactive
COc1ccc(Cc2nnc(NC(=O)c3ccccc3Cl)s2)cc1OC | inactive
COC(=O)CCc1cccc(CCC(=O)OC)c1 | inactive
C[C@@H](NC(=O)C[C@@H]1CC[C@H]2[C@@H](COC[C@H](O)CN2C(=O)Nc2ccccc2)O1)c1ccccc1 | inactive
Cc1ccc(S(=O)(=O)NC(=O)C2(C)CCN2C(=O)c2ccc(C(F)(F)F)nc2C)cc1 (stereo not given) | inactive
Cc1ccc(-c2csc(NC(=O)c3ccc(S(=O)(=O)N4CCc5ccccc54)cc3)n2)cc1 | inactive
O=S(=O)(c1cnc(Cl)c(Cl)c1)N1CCc2ccccc21 | inactive
COCCNC(=O)C[C@@H]1C[C@H]2c3cc(NC(=O)Nc4ccc(OC)cc4)ccc3O[C@H]2[C@@H](CO)O1 | inactive
COc1ccc(CC(=O)OCC(=O)NCCNC(=O)COC(=O)Cc2ccc(OC)cc2)cc1 | inactive
C[C@H](CCC(=O)O)[C@H]1CC[C@H]2[C@@H]3CC[C@@H]4C[C@H](O)CC[C@]4(C)[C@H]3C[C@H](O)[C@]12C | inactive
Cc1oc2c(C)c3oc(=O)c(CCC(=O)NCCN4CCOCC4)c(C)c3cc2c1C | inactive
CC(Oc1ccc(Cl)cc1Cl)C(=O)NCCCN1CCOCC1 (stereo not given) | inactive
O=C(NC1CCCCC1)N[C@H]1C=C[C@@H](CC(=O)N2CCOCC2)O[C@@H]1CO | inactive
CN(CC(=O)Nc1ccccc1C(=O)NC1CC1)Cc1ccccc1F | inactive
CCCCCC(=O)NC1CCCCN(C)C1=O (stereo not given) | inactive
CC(=O)NCCNc1nc(NCc2cccs2)nc2ccsc12 | inactive
COc1ccc(N2CCN(Cc3nc4c(c(=O)[nH]c(=O)n4C)n3Cc3cccc(Cl)c3)CC2)cc1 | inactive
NC(c1csc(NC(=O)Nc2cccc(Cl)c2)n1)C1CCCCC1 (stereo not given) | inactive
Cc1ccc(Cn2cc(CN3CC(N(C)C)CS3(=O)=O)nn2)cc1 (stereo not given) | inactive
CC(C)(C)OC(=O)NC(CC(=O)OCc1ccccc1)C(=O)O (stereo not given) | inactive
O=C(O)C(Cc1ccc(Cl)cc1)NS(=O)(=O)c1ccc(Cl)cc1 (stereo not given) | inactive
O=S(=O)(c1ccc(=S)[nH]c1)N1CCN(Cc2ccccc2)CC1 | inactive

SMILES | outcome
O=C(O)C1C2C=CC(C2)C1C(=O)NCc1ccccc1 (stereo not given) | inactive
O=C(Nc1cc(F)cc(F)c1)c1sc(Cl)nc1-c1ccccc1 | inactive
CCS(=O)(=O)N1CCC2(CC1)OCCN2S(=O)(=O)c1ccccc1 | inactive
NC(=O)C1CCN(C(=O)C2(NC(=O)Nc3cccc(F)c3)CCCCC2)CC1 | inactive
CCCCN1C[C@H](Cc2ccccc2)[C@@H](CC(=O)NCc2ccc(OC)cc2)C1=O | inactive
COc1ccc(CNC(=O)C[C@H]2C(=O)N(Cc3ccccc3)C[C@@H]2Cc2ccccc2)cc1 | inactive
CCCCn1nc(C(=O)Nc2ccc3c(c2)OCO3)c2ccccc2c1=O | inactive
CO[C@@H]1CN(C)C(=O)c2ccc(NS(=O)(=O)c3cccc(F)c3)cc2OC[C@@H](C)N(C(=O)Cc2cccnc2)C[C@H]1C | inactive
COc1ccc(-c2csc(C(C)(O)c3ccc(F)c(F)c3)n2)cc1OC (stereo not given) | inactive
COc1cc(NC(=O)c2nccn2C)cc(C(=O)Nc2cccc(C(F)(F)F)c2)c1 | inactive
COc1ccc(NC(=O)CN2CCc3ccccc3C2)cc1S(=O)(=O)N1CCOCC1 | inactive
COc1ccc(CCC(=O)Nc2cc(S(=O)(=O)N3CCOCC3)ccc2OC(C)C)cc1 | inactive
CCCNC(=O)N1CC2(C1)CN(Cc1cccc(F)c1)[C@@H](CO)c1[nH]c3cc(OC)ccc3c12 | inactive
C[C@@H](NC(=O)[C@@H]1[C@@H](CO)[C@@H]2Cn3c(cccc3=O)[C@@H]2N1CC1CCCC1)c1ccccc1 | inactive
CC(Oc1ccc2ccc(=O)oc2c1)C(=O)NC(Cc1c[nH]c2ccc(O)cc12)C(=O)O (stereo not given) | inactive
O=C(N[C@@H]1CC[C@H](CCNC(=O)C2CCCCC2)O[C@@H]1CO)c1ccccn1 | inactive
COc1ccc(CCN2CC(C(=O)NCCc3ncccc3C)CCC2=O)cc1 (stereo not given) | inactive
CCCc1cc(CNC(=O)C2CCC(=O)N(CCc3cccc(F)c3)C2)on1 (stereo not given) | inactive
Nc1ccc2oc(-c3ccccc3Cl)cc(=O)c2c1O | inactive
Cc1ccc(OCCCCNC(C)c2ccccc2)c(C)c1 (stereo not given) | inactive
COc1ccc(Cl)cc1-c1cc(C(=O)N[C@H](C)c2ccccc2)[nH]n1 | inactive
CC(C)c1ccccc1OCCCCN1CCCCC1 | inactive
Cc1cc(O)c(C(C)C)cc1NC(=O)c1ccccc1Cl | inactive

— PubChem BioAssay AID687020 (Broad Institute, 2013)
